Consider 38 molecules from PubChem BioAssay (NCATS).

Records with an inconclusive call do not appear. Values without a mark were called inactive. The source made the active and inactive calls. The call rests on the fitted dose curve; in most records, active means well fitted inhibition curve with a large enough effect; inconclusive means small, poorly fitted or top-dose-only effect; inactive means flat fitted curve, though single readings scatter. Where a SMILES comes first, the peptide text is derived from it. Bridges are numbered along the chain shown (N, C = ends). [ ]: non-standard residue; d: D form. hArg = N=C(N)NCCCC[C@H](N)C(=O)O; Mpa = O=C(O)CCS
On the % scale 0 is the no-effect control and ±100 the full control effect.

The test system of the experiment is HEK293. As to the kind of experiment: Cytotoxic Profiling of Annotated Libraries Using Quantitative High-Throughput Screening (AID 1296008). Further: nearly all actives have a fitted effect of over 60% in size. The settings on record: Five cell lines viability, CellTiter-Glo ATP luminescence, 48-72 h; active compounds read low. The procedure, abridged:
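Compounds were pin-transferred onto cells and incubated 48 or 72 hr at 37 degree Celsius, 95% humidity. CellTiter-Glo was added, plates sat 10 min at room temperature, then ATP-coupled luminescence was imaged as the viability read-out.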
(ATP-based viability assays read luminescence as a measure of living cells.)
For `NC(=O)[C@@H]1CSSCCC(=O)N[C@@H](CCCCN=C(N)N)C(=O)NCC(=O)N[C@@H](CC(=O)O)C(=O)N[C@@H](Cc2c[nH]c3ccccc23)C(=O)N2CCC[C@H]2C(=O)N1` ([Mpa][hArg]GDWPC-NH2; disulfide 1-7), the max response is -7.03%.
Still for that read-out and setting: the result for `Cc1ccc(C(C)C)c(O)c1` reads 3.73%.
Take `COc1ccc(-c2cc(=O)c3c(O)cc(O[C@@H]4O[C@H](CO[C@@H]5O[C@@H](C)[C@H](O)[C@@H](O)[C@H]5O)[C@@H](O)[C@H](O)[C@H]4O)cc3o2)cc1O`: the molecule was classed as inactive.
Turning to `CC[N+](C)(CC)CCOC(=O)C1c2ccccc2Oc2ccccc21`, the max response is -9.27%.
On the same count and under the same terms, in the case of `COc1ccccc1Oc1c(NS(=O)(=O)c2ccc(C(C)(C)C)cc2)nc(-c2ncccn2)nc1OCCO` it was -4.43%; in that of `Cc1cc(C)c(NC(=O)CN(CC(=O)O)CC(=O)O)c(C)c1Br`, -7.54%.
On the same count and under the same terms, the result for `Cc1ccc(S(=O)(=O)NC(=O)NC2CCCCCCC2)cc1` reads 4.09%.
On to `C/C=C1\[C@H]2C=C(C)C[C@]1(N)c1ccc(=O)[nH]c1C2`, for which the result was inactive.
With `C1CCN2C[C@@H]3C[C@@H](CN4CCCC[C@@H]34)[C@H]2C1`, the max response was -9.35%.
Still for that read-out and setting: the result for `CCCNC(C)(C)COC(=O)c1ccccc1` reads 3.12%; that for `C[C@@H]1CCC[C@H](C)N1`, -9.02%.
With `Cn1cc(C(=O)[C@@H]2CCc3nc[nH]c3C2)c2ccccc21`, the max response was 3.07%.
Same read-out and setting: the result for `CCOC(=O)[C@H](CCc1ccccc1)N[C@@H](C)C(=O)N1CCC[C@H]1C(=O)O` reads -1.68%.
Turning to `c1ccc2[nH]ccc2c1`, the max response is -5.55%.
On the same count and under the same terms, the result for `NS(=O)(=O)c1ccc(C(=O)O)cc1` reads -0.608%.
Still for that read-out and setting: the result for `O=C(Cn1ccnc1[N+](=O)[O-])NCc1ccccc1` reads -3.43%; that for `O=c1[nH]cnc2nc[nH]c12`, -1.3%; that for `O[C@@H]1CO[C@H]2[C@@H]1OC[C@@H]2O`, -0.534%.
For the molecule `Cc1cc(OI)c(C(C)C)cc1-c1cc(C(C)C)c(OI)cc1C`, the max response was 2.3%.
Same read-out and setting: the result for `CC(=O)N[C@H]1[C@H]([C@H](O)[C@H](O)CO)OC(C(=O)O)=C[C@@H]1N=C(N)N` reads 1.78%.
For the molecule `CC1(C)S[C@@H]2[C@H](NC(=O)C(C(=O)O)c3ccccc3)C(=O)N2[C@H]1C(=O)O` (stereo partly drawn), the call was inactive.
On to `CC(=O)NS(=O)(=O)c1ccc(N)cc1`, for which the max response was -5.52%.
Same read-out and setting: the result for `C=CCNC(N)=S` reads -1.79%.
In the case of `CC(=O)[C@@]1(O)CC[C@H]2[C@@H]3C[C@H](C)C4=CC(=O)C=C[C@]4(C)[C@@]3(F)[C@@H](O)C[C@@]21C`, the outcome was inactive.
Same read-out and setting: the result for `OCCN1C[C@H](O)[C@@H](O)[C@H](O)[C@H]1CO` reads “inactive”.
With `NC(N)=NCCN1CCCCCCC1`, the max response was 0.733%.
Turning to `O=C1c2cccc(O)c2C(=O)c2c(O)cccc21`, the max response was -0.119%.
With `NNC(=O)CP(=O)(c1ccccc1)c1ccccc1`, the max response is 0.687%.
The same measure, in the same setting: in the case of `C[C@@H](c1ncncc1F)C(O)(Cn1cncn1)c1ccc(F)cc1F` (stereo partly drawn) it was 2.6%; in that of `Nc1ccncc1N`, -11.7%; in that of `Cc1ccc(S(=O)(=O)NC(=O)NC2CCCCC2)cc1`, 2.4%.
Still for that read-out and setting: the result for `Cc1cc(-n2nc3ccc(Cl)cc3n2)c(O)c(C(C)(C)C)c1` reads 4.97%; that for `CN/C(=C\[N+](=O)[O-])NCCSCc1csc(CN(C)C)n1`, -19.8%.
On the same count and under the same terms, in the case of `CCN1CC(CCN2CCOCC2)C(c2ccccc2)(c2ccccc2)C1=O` (stereo not drawn) it was -5.24%; in that of `O=C(/C=C/c1ccc(O)c(O)c1)O[C@@H]1C[C@@](OC(=O)/C=C/c2ccc(O)c(O)c2)(C(=O)O)C[C@@H](O)[C@@H]1O`, -4.83%.
For `CCOC(=O)c1cccnc1`, the max response is -0.734%.
The same measure, in the same setting: in the case of `CC[C@H](C)[C@H](N)C(=O)O` it was -2.12%; in that of `O=C1c2ccccc2C(=O)C1c1ccc(Br)cc1`, -0.633%.
